Screening results: PubChem, National Center for Advancing Translational Sciences (NCATS)
HCV inh: HCV inhibition; 340,000 tested, 3.4% active; Potency, µM (highest dose often 41.8 µM), for inactives: at the highest dose activity change, negative = inhibition, usual class: inhibitors; Huh7.5.1 HCVcc-Cre infection, luciferase reporter, 44 h; also: potency is read from the fitted curve at half-maximal effect; % is scaled to controls: 0 for no effect and ±100 for the full control effect
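Antiviral activity was scored by luciferase reporter output from cells infected with HCVcc-Cre (~0.5 moi) in presence of compound, 44 h infection period, cells seeded 1,000/well 4 h prior.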
Cycloheximide cs: counter-screen for Shiga toxin inhibitors: cycloheximide protein synthesis inhibition. cell reporter, cycloheximide protein synthesis inhibition counterscreen. max response, %. 300,000 tested, 12% active; in the data active = max response mostly above about 13%, no sharp cut-off; inactive = mostly below about 14%; also: read at 38.3 µM for the half of the compounds with a filed dose; 0% is about no effect
Pf growth 96h: P. falciparum growth inhibition at 96 hour, primary screen for plastid delayed-death inhibitors; 320,000 tested, 6.9% active; P. falciparum luciferase reporter growth, 96 h; Potency, µM (top dose mostly 28.7 µM), inactives show at the highest dose activity change, negative = inhibition, most hits filed as inhibitors; AID 504834; also: potency is read from the fitted curve at half-maximal effect; % is scaled to controls: 0 for no effect and ±100 for the full control effect
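96 h incubation, 37 C, 5% CO2, of luciferase-reporter P. falciparum-infected RBCs (2% hematocrit, 0.05% parasitemia final) with test compounds; endpoint luminescence.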
HCMV antiviral: inhibitors of human cytomegalovirus | HFF cells, HCMV-luciferase reporter, 72 h; hits give low values | activity change, negative = inhibition, % at 57.5 µM | 410,000 tested, 4.5% active | AID 1259415; in the data active = activity change below about -60%; inconclusive = no clear call, values can overlap the other calls; inactive = above about -39%; also: % is scaled to controls: 0 for no effect and ±100 for the full control effect
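Two-dose cell screen: HFF monolayers treated with compounds and infected with luciferase-expressing HCMV at 1 PFU/cell, 72 h at 37C, then lysed for luciferase measurement.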
Shiga toxin inh: inhibitors of Shiga toxin in Vero cells; Vero cells, Shiga toxin protein synthesis inhibition reporter; inhibition, % at 38.7 µM; 290,000 tested, 9.2% active; AID 2315; in the data active = inhibition mostly above about 28%, no sharp cut-off; inactive = mostly below about 43%; also: 0% is about no effect
Pf growth 48h: inhibits P. falciparum growth in the first generation, 48 h; P. falciparum luciferase growth in erythrocytes, 48 h; Potency, µM (top dose mostly 28.7 µM), without a hit: top-dose activity change, negative = inhibition, actives largely listed as inhibitors; 310,000 tested, 5.9% active; also: potency is read from the fitted curve at half-maximal effect; % is scaled to controls: 0 for no effect and ±100 for the full control effect
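A one-generation exposure of luciferase-tagged malaria parasites in RPMI 1640/Albumax erythrocyte culture, 37 C and 5% CO2. Inhibition is inferred from decreased luminescence after adding detection reagent.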
* hit, by the source's call; i = inactive; u = inconclusive; x = no result shown; [ ] = another dose, or the depositor's remark. Most compounds without a hit are left out; they make up all but 21% or so of the library. Unless noted, calls follow the shape of the dose curve; as a rule, active = well fitted inhibition curve with a large enough effect; inconclusive = small, poorly fitted or top-dose-only effect, or another doubt; inactive = no such curve, though single readings can be large or run the other way.

SMILES | HCV inh | Cycloheximide cs | Pf growth 96h | HCMV antiviral | Shiga toxin inh | Pf growth 48h
Cc1nnc(SC(C)C(=O)N(C)C2CCCCC2)n1N (stereo not drawn) | 1.3% | x | u | -2.6 | x | -16.3%
CCN(CCCNc1ncnc2nc[nH]c12)c1cccc(C)c1 | u | -4.1 | -11.2% | -76.0* | -5.3 | -3.8%
Clc1ccc(-c2nc3ccccc3[nH]2)cn1 | -9.0% | 23.4* | 6.9% | -32.9 | 31.4 | 38.1%
C=C(C)COc1ccc(-c2ncncc2-c2ccc(Br)cc2)c(O)c1 | u | -2.4 | 2.33µM* | u | -2.9 | 1.85µM*
CCCCOC(=O)Nc1cc(C(=O)OC)ccc1C(=O)OC | u | -2.3 | u | x | -2.0 | 10.4µM*
Cc1cccc(-n2nnc(C(=O)Nc3ccc(F)cc3)c2N)c1 | u | 51.1* | 9.6% | 113.6 | 79.0* | 146.0%
Cc1nc(C2COc3ccccc3O2)sc1C(=O)O (stereo not drawn) | -12.1% | 13.1* | u | 21.8 | 70.7* | 23.5%
CC1CN(C(=O)CSc2nnc(NC(=O)NC(C)(C)C)s2)CC(C)O1 (stereo not drawn) | -11.7%[8.37 µM] | x | -9.6% | -8.3 | x | 0.4%
O=C(NC1CCCCC1)c1ccc2c(c1)OCCO2 | 27.2% | 21.5* | u | 22.9 | 41.9* | 172.0%
O=C(C1COc2ccccc2O1)N1CCN(Cc2ccc(Br)cc2F)CC1 (stereo not drawn) | u | -3.9 | -11.4% | u | -15.5 | 17.7%
O=C(CSc1ccccc1)NCC(c1ccco1)N1CCCCC1 (stereo not drawn) | 1.9% | x | u | u | x | u
CC(=O)Nc1ccc(C(=O)N2CCCCC2c2cc(C(=O)NCc3cccnc3)no2)cc1 (stereo not drawn) | x | x | x | 7.4 | x | x
O=C(c1ccc(Cl)cc1)C1CCCN(Cc2cccn2-c2ccccn2)C1 (stereo not drawn) | -28.1% | -2.7 | -10.4% | -32.6 | -2.8 | u
COC(=O)[C@@]12CCCCN1[C@H](c1ccc(SC3CCCCC3)cc1)[C@H]1C(=O)N(C)C(=O)[C@H]12 | 12.9% | x | u | 15.3 | x | u
COc1ccc(N2CCN(C(=O)CCC(=O)N3Cc4ccccc4Oc4ncccc43)CC2)cc1 | u | -1.1 | u | 0.0 | -7.2 | u
O=C(c1cc2c(s1)-c1ccccc1OC2)N1CCC2(CC1)OCCO2 | -18.2% | 39.8* | -19.8% | 116.7 | 38.6* | 212.5%
Cc1ccccc1OCCSc1nc2ccccc2n1CCC(=O)O | 8.8% | 9.5 | -1.8% | 35.0 | x | -20.1%
CCC(NC(=O)c1[nH]c(C)c(C(C)=O)c1C)c1ccc(Br)cc1 (stereo not drawn) | u | -1.8 | u | 3.0 | 9.8 | 9.28µM*
COc1cc(OC)cc(C(=O)N2CC(=O)Nc3ccccc32)c1 | 9.3% | -0.9 | u | u | -14.8 | -23.6%
CC1CC(C)CN(CC(=O)N2CCCc3c2c(=O)oc2ccc(OCc4ccccc4)cc32)C1 (stereo not drawn) | 11.2µM* | -4.4 | 42.4% | -6.5 | 3.0 | x
O=C(CNS(=O)(=O)c1cccc(Cl)c1)OCc1csc(-c2ccccc2)n1 | 1.8% | 13.9 | 84.1% | 25.5 | -8.6 | 44.6%
Cc1cc(NC(=O)c2cccc(C)c2[N+](=O)[O-])no1 | -0.6% | -1.3 | 8.2% | 1.7 | x | 12.2%
Cc1cc(C(=O)N2CCC2(C)C(=O)Nc2ccc3[nH]ncc3c2)nn1C (stereo not drawn) | x | x | x | -14.7 | x | x
Cc1ccc(NS(=O)(=O)c2cccc(C(=O)N3CCN(C(=O)c4ccco4)CC3)c2)cc1 | -1.8% | x | u | 0.0 | x | u
CCCc1cc(=O)n2nc(N3CCC(C(=O)N4CCN(c5cccc(OC)c5)CC4)CC3)sc2n1 | u | 1.0 | -6.2% | -70.1* | -3.2 | u
SMILES | HCV inh | Cycloheximide cs | Pf growth 96h | HCMV antiviral | Shiga toxin inh | Pf growth 48h
O=C(CSc1nnc(-c2cccnc2)n1-c1ccccc1)NCc1ccc2c(c1)OCO2 | 10.9% | -3.3 | -0.7% | 12.2 | 18.9 | -19.7%
COc1ccc([C@@H]2[C@@H](C(=O)N3CCCC3)CC(=O)N2C(=O)c2ccccc2)cc1 | x | x | x | -16.7 | x | x
C(=C\c1ccccc1)/CN1CCN(C(c2cc3ccccc3o2)c2nnnn2-c2ccc3c(c2)OCCO3)CC1 (stereo not drawn) | x | x | x | 16.2 | x | x
Cc1ccc2c(c1)c(C)c(C)n2CC(O)Cn1nnc2ccccc21 (stereo not drawn) | u | 30.3* | u | -14.5 | 51.7 | 30.6%
Cc1nn(C)cc1CNC(=O)Nc1cccc(Cl)c1 | 2.8% | 67.1* | 88.4% | -7.5 | 90.0* | x
CN1CCN(C(=O)CCCN2C(=O)/C(=C/c3cccc(Br)c3)SC2=S)CC1 | 6.31µM* | -2.3 | 25.9% | -84.5* | -3.3 | u
O=C(O)c1cccc(Cn2c(Cl)c(/C=N/NC(=O)c3ccc(O)cc3)sc2=O)c1 | -2.0% | -1.8 | 9.8% | 0.0 | 18.5 | 3.3%
O=C(N/C(=C/c1cccc([N+](=O)[O-])c1)C(=O)N1CCCCCC1)c1ccco1 | -20.7% | 2.8 | u | 2.2 | -9.2 | 4.6%
O=C(c1ccccc1)c1ccccc1NC(=O)C1CCCN1Cc1ccccc1 (stereo not drawn) | u | 0.3 | u | -60.3* | -8.0 | u
Cc1ccc(-c2cc(NC(=O)C(C)Oc3ccc(C)c(C)c3)on2)cc1 (stereo not drawn) | x | x | x | 52.7 | x | x
Cc1ccc(N2CCN(c3ccc(C)cc3)C2c2cccnc2)cc1 | u | 19.2* | 1.31µM* | 4.0 | 38.1 | x
O=C(Nc1ccccc1C(=O)NCc1cccnc1)c1ccccc1Cl | u | 1.8 | u | -30.4 | -4.9 | -3.7%
O=C(Nc1c(Cl)cc(Cl)cc1C(=O)NCc1cccnc1)c1ccc(Cl)cc1Cl | 24.9% | 0.6 | 17.8% | 13.2 | 23.6 | 1.47µM*
Cc1ccc(C(=O)N2CCn3c4c(c5cc(C)ccc53)CCCC42)cc1 (stereo not drawn) | x | x | x | -37.2 | x | x
CCOc1ccccc1NC(=O)C1CCCN(S(=O)(=O)c2cccs2)C1 (stereo not drawn) | x | x | x | -7.7 | x | x
O=C(CN1C(=O)S/C(=C\C=C\c2ccccc2)C1=O)NC1CCS(=O)(=O)C1 (stereo not drawn) | -5.7% | 48.2* | 99.4% | 11.0 | 46.2* | 127.5%
CCc1ccc(N2CC(C(=O)OCC(=O)Nc3ccc(C(C)=O)cc3)CC2=O)cc1 (stereo not drawn) | 8.3% | x | -28.6% | -8.6 | x | -21.8%
CCOC(=O)C1(CCOc2ccccc2)CCN(Cc2cc(OC)ccc2OC)CC1 | u | -0.7 | 0.0% | u | -13.8 | u
Cc1ccsc1/C=N\NC(=O)c1n[nH]c2c1CCC2 | u | 10.6* | 10.4µM* | 41.7 | 3.0 | 48.6%
